SMILES strings stand for the structures. Screen size: about 330,000 compounds; about 1,900 (0.58%) were called active. Not shown: some 4% with an inconclusive outcome. Rule as the data show it: inconclusive = inhibition above about 70% without an active follow-up result; inactive = below that. Only a sample is shown. Measured potencies and affinities stand elsewhere.

The nature of this assay: M. tuberculosis growth inhibition, HTS (AID 449762).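 Also: bacterial growth assessed after seven days of incubation.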 The note with it: M. tuberculosis H37Rv growth inhibition, 7H9 media; at 25 µM; hits give high values.
For orientation: inhibition means the change of the read-out against control, counted positive when it falls. As to `CC1Cn2c(nc3sc4c(c3c2=O)CCC4)N1CCO` (centres undefined), the inhibition was 3.69% (inactive). In the case of `O=C(c1ccccn1)N1CCN(c2ccc(C(F)(F)F)cn2)CC1`, the inhibition was -9.2% (inactive). With `Cc1ccc(C(=O)N2CCN(c3ccc(C(F)(F)F)cn3)CC2)cc1`, the inhibition was -8.18% (inactive). Turning to `CS(=O)(=O)N(CC(=O)Nc1ccc(C(N)=O)cc1)C1CCCCC1`, the inhibition was 0.92% (inactive). `CN(CC(=O)Nc1cccc(F)c1)C(=O)CCN1C(=O)C2CC=CCC2C1=O` (centres undefined): the inhibition was -7.97% (inactive).

Take `Cc1ccc(C(=O)N2CCC3(CC2)NCCc2[nH]cnc23)cc1`: the inhibition is 0.45% (inactive). On to `CCOC(=O)c1c(-c2ccccc2)c2cc(OC)ccc2n1CCCN(C)C`, for which the inhibition was 47.1% (inactive). As for `Cn1c(=O)c(C(=O)NNC(=O)c2ccccc2Cl)c(O)c2ccccc21`, the inhibition is 53.6% (inactive). With `Cn1c(=O)c(C(=O)NNC(=O)c2ccccc2Br)c(O)c2ccccc21`, the inhibition is 45.1% (inactive). As for `Cc1ccc(C(=O)N/C(=C\c2cccnc2)c2nc3ccccc3[nH]2)cc1`, the figure is -7.38% (inactive); as for `Cc1ccc(C(=O)N/C(=C\c2cccs2)c2nc3ccccc3[nH]2)cc1`, -6.82% (inactive).

As for `CC(C)[C@@]1(c2ccc(Cl)cc2)ON(c2ccccc2C(F)(F)F)C1=O`, the inhibition is -3.69% (inactive). Regarding `CCn1c(C)c(C)c2cc(C(=O)NCCCN3CCCC3)ccc21`, the inhibition was -0.8% (inactive).

As for `O=C(NC(=S)Nc1nc2c(s1)CCCC2)c1ccccc1`, the inhibition is 2.45% (inactive). In the case of `O=C(Nc1nc2c(s1)CCCC2)Oc1ccccc1`, the inhibition was -2.24% (inactive). Consider `O=C(COc1ccc([N+](=O)[O-])cc1)N/N=C/c1cc([N+](=O)[O-])ccc1N1CCOCC1`, for which the inhibition was 3.18% (inactive). On to `CCC(C)NC(=O)CNC(=S)N(Cc1ccccc1)Cc1cccnc1` (centres undefined), for which the inhibition is -7.33% (inactive). For `Cc1ccc(NCC(O)C(O)C(O)CO)cc1C` (centres undefined), the inhibition was -7.11% (inactive). Take `Cc1cc(NC(=O)CCC(=O)N(c2ccccc2)C(C(=O)NC2CCCC2)c2ccccc2C)no1` (centres undefined): the inhibition is 0.1% (inactive). Turning to `COc1ccc(N(C(=O)/C=C/C(=O)Nc2cc(C)on2)C(C(=O)NC2CCCC2)c2ccccc2C)cc1` (centres undefined), the inhibition is 40% (inactive). As for `CCCCCn1c(CCC(=O)Oc2ccccc2OC)nc2c1c(=O)[nH]c(=O)n2CCCC`, the inhibition was 4.88% (inactive).

For `COc1ccccc1CNC(=O)COC(=O)c1ccccc1SCC(=O)N1CCCC1`, the inhibition is 1.81% (inactive).

As for `COc1ccccc1OCC(=O)N(Cc1nnc(-c2ccccc2Cl)o1)C1CC1`, the inhibition is 0.28% (inactive). Turning to `COCCN(Cc1ccccc1)P(=O)(O)c1ccccc1OCC(=O)O`, the inhibition is -0.51% (inactive). As for `Cc1ccc2oc(=O)c(/C=C(\O)c3ccccc3)nc2c1`, the figure is -2.76% (inactive); as for `C/C(O)=C/c1nc2ccccc2[nH]c1=O`, 3.14% (inactive). Turning to `CC(=O)Nc1ccc(NC(=O)C(C)Oc2ccc(C)nc2[N+](=O)[O-])cc1` (centres undefined), the inhibition is 6.29% (inactive). Turning to `CCN(CCn1cccn1)C(=O)c1cc(COc2cccc3cccnc23)on1`, the inhibition is -3.82% (inactive).

In the case of `CC(C)(C)c1ccc(C(=O)N2CCN(CCNC(=O)C(=O)NCc3ccccc3)CC2)cc1`, the inhibition was -0.83% (inactive). In the case of `Cc1ccc(C(=O)N2CCN(CCNC(=O)C(=O)NCc3ccc(Cl)cc3)CC2)cc1`, the inhibition is 4.33% (inactive). For the molecule `O=C(Nc1ccccc1)N(CCCN1CCOCC1)Cc1ccccc1F`, the inhibition was -5.07% (inactive). As for `CCOC(=O)N1CCC2(CC1)CC(=O)c1c(ccc3oc(C(=O)O)c(C)c13)O2`, the figure is -2.67% (inactive); as for `COc1ccc2c(c1)CC(N1CCN(C)CC1)c1cc(OC)ccc1S2` (centres undefined), 9.95% (inactive). For `c1ccc2c(c1)CC(N1CCCCC1)c1ccccc1S2` (centres undefined), the inhibition is 0.42% (inactive).

In the case of `O=C(Nc1cc([N+](=O)[O-])ccc1C(=O)NCCN1CCOCC1)c1ccccc1`, the inhibition is 5.18% (inactive). On to `COCCn1c(SCc2nnc(-c3ccc(OC)c(OC)c3)o2)nnc1-c1ccncc1`, for which the inhibition is 5.88% (inactive). For `Cc1ccc(-c2nnc(NCc3nc4ccccc4[nH]3)c3ccccc23)cc1S(=O)(=O)N(C)C`, the inhibition was -2.52% (inactive). As for `Cn1c(-c2sc3cc(C(F)(F)F)cnc3c2-c2ccccn2)n[nH]c1=S`, the figure is -2.76% (inactive); as for `O=C(OCC(=O)N1CCCC1)c1ccccc1O`, 3.14% (inactive); as for `O=C(OCC(=O)N1CCCCCC1)c1ccccc1Br`, 4.05% (inactive). With `CC1CN(C(=O)COC(=O)c2ccc(F)cc2Cl)CC(C)O1` (centres undefined), the inhibition was 6.83% (inactive). As to `CC12CCC(C(=O)NCCCN3CCOCC3)(C(Br)C1=O)C2(C)C` (centres undefined), the inhibition is -0.09% (inactive). Consider `Cc1cc(Cc2c(O)[nH]c(=S)[nH]c2=O)ccc1OC(C)C`, for which the inhibition was -6.7% (inactive). In the case of `COC(=O)C1(CC2CC(c3ccccc3)=NO2)CCN(C(=O)OC(C)(C)C)CC1` (centres undefined), the inhibition is 3.82% (inactive). `Cc1cc(Cl)ccc1OCCCC(=O)NN`: the inhibition is 13.1% (inactive). In the case of `Cc1cc(Cl)ccc1OCCCC(N)=O`, the inhibition was -4.53% (inactive). As to `CCc1ccc(/C=C2/SC(=S)N(CCC(=O)NCCCN3CCOCC3)C2=O)cc1`, the inhibition is -8.2% (inactive). For the molecule `CN1CCN(c2ccc(NC(=O)c3ccc(-c4cccc([N+](=O)[O-])c4)o3)cc2)CC1`, the inhibition was 0.14% (inactive). For `CC(C)(C)C(=O)N1CCN(c2ccc(NC(=O)c3ccco3)cc2)CC1`, the inhibition is 2.75% (inactive). With `COCCN1CCN(C(=O)c2cc(COc3cc(C)ccc3C)on2)CC1`, the inhibition was -2.97% (inactive). As for `Cc1cnc(NC(=O)C2CCC(C(C)(C)C)CC2)s1` (centres undefined), the figure is -5.46% (inactive); as for `Cc1cnc(NC(=O)CC2CCCC2)s1`, 1.33% (inactive); as for `Cc1cccc(NC(=O)COC(=O)c2ccc3c(=O)n4c(nc3c2)CCC4)c1`, 0.33% (inactive). As to `CCNC(=O)NC(=O)C(C)On1nnc2ccc(S(=O)(=O)N(CC)CC)cc21` (centres undefined), the inhibition was -3.62% (inactive).

With `C=CCSc1nc(N)c2c(C)c(C)sc2n1`, the inhibition was -14.5% (inactive). `O=c1c2c(-c3ccc(Cl)cc3)csc2ncn1/N=C/c1cccc([N+](=O)[O-])c1O`: the inhibition was 3.59% (inactive). As for `O=c1c2c(-c3ccccc3)csc2ncn1/N=C/c1cccc([N+](=O)[O-])c1O`, the figure is 0.37% (inactive).

As to `CCOC(=O)N1CCN(c2c(NCC3CCCO3)c(=O)c2=O)CC1` (centres undefined), the inhibition is 2.94% (inactive). Take `COC(=O)c1cccc(NC(=O)CSc2nnc(C)o2)c1`: the inhibition was 3.7% (inactive).

Source of the values: PubChem BioAssay AID449762 (Southern Research Specialized Biocontainment Screening …, 2010).
